PubChem BioAssay (NCATS)
Inconclusive results are not listed. The source made the active and inactive calls. Calls come from the whole dose curve; as a rule, active = well fitted curve in the direction sought with a large enough effect; inconclusive = small, poorly fitted or top-dose-only effect, or another doubt; inactive = no such curve, though single readings can be large; an effect the other way counts as inactive or inconclusive.

Experiments:
[1] = biological target: Arylsulfatase A (Homo sapiens) (UniProt P15289); experiment: qHTS screen for enhancers of Arylsulfatase A (ASA1): LOPAC Validation Assay (AID 720538); conditions: ASA enzyme activity, LOPAC qHTS enhancer assay; series mostly up to 57.5 µM
How it was run: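 SV40-transformed fibroblasts from an MLD patient (ASA-I179S) were treated with compound for 48 h at 37 C. They were then lysed with 0.5 mM pNCS substrate (final) for 14 h at room temperature and stopped with NaOH; signal read by fluorescence (Ex 525/Em 598 nm), with increase denoting enhanced activity.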

[2] = qHTS for compounds that reverse cellular toxicity of Amyloid beta (A-beta) peptide in yeast: LOPAC Validation Assay (AID 720559); conditions: yeast expressing A-beta; series mostly up to 46.1 µM;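 note: plate controls were DMSO for no effect and equimolar ferric chloride plus clioquinol rescue for full effect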
How it was run: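 Yeast expressing toxic A-beta grown with pinned compounds at 30 C for 48 hr. Growth measured as absorbance at 600 nm; data normalized to DMSO and to an equimolar FeCl3/clioquinol mixture as positive control.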

Sequence of Arylsulfatase A (Homo sapiens) (P15289 whole entry, looked up): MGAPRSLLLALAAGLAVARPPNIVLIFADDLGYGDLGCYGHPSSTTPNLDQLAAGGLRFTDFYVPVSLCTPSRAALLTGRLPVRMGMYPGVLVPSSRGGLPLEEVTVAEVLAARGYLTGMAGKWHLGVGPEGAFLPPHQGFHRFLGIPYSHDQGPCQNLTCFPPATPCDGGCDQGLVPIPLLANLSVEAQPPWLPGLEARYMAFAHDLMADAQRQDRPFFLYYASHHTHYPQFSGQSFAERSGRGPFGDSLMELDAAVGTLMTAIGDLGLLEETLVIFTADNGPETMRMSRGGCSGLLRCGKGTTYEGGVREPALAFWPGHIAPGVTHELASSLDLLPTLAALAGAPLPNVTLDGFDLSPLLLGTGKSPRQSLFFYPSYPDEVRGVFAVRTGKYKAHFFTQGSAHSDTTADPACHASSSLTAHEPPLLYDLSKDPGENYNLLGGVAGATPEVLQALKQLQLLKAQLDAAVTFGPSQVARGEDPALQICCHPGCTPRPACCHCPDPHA

For `NC(N)=NOCCC(N)C(=O)O` (configuration not stated), the outcome [1] was “inactive; inhibitor; fitted 2.3934 uM” and the outcome [2] was “inactive”.

In the case of `NC(CCP(=O)(O)O)C(=O)O` (configuration not stated), the outcome [1] is reported as “inactive” and the outcome [2] is reported as “inactive”.

For `CN[C@@H]1C[C@@H](c2ccc(Cl)c(Cl)c2)c2ccccc21`, the outcome [2] was “inactive”.

In the case of `CC(=O)[C@H]1CCC2C3CC[C@H]4C[C@H](O)CC[C@]4(C)C3CC[C@@]21C` (some centres not stated), the outcome [1] is reported as “inactive” and the outcome [2] is reported as “inactive”.

For `C#CCOC(=O)C1=CCCN(C)C1`, the outcome [1] was “inactive” and the outcome [2] was “inactive”.

In the case of `O=C(O)Cc1cnc[nH]1`, the outcome [2] is reported as “inactive”.

For `O=C(O)CC[N+](=O)[O-]`, the outcome [1] was “inactive” and the outcome [2] was “inactive”.
